Measured values: publication PMC4336329 (PLoS ONE, 2015)
Out of some 310,000 compounds screened, about 14,000 (4.5%) showed an effect of 50% or more. Effects have a minus sign here. Only a selection was taken, and strong results are over-represented in it overall.

The compounds below were run against human ether-à-go-go-related gene (hERG) potassium channel (human, UniProt Q12809) (assay: primary screen, population patch clamp on CHO cells stably expressing hERG; higher = less effect of the substance).
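Also: peak tail current of the secondary pulse compared with the same well before compound.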

Chain of human ether-à-go-go-related gene (hERG) potassium channel (Q12809 whole entry, looked up): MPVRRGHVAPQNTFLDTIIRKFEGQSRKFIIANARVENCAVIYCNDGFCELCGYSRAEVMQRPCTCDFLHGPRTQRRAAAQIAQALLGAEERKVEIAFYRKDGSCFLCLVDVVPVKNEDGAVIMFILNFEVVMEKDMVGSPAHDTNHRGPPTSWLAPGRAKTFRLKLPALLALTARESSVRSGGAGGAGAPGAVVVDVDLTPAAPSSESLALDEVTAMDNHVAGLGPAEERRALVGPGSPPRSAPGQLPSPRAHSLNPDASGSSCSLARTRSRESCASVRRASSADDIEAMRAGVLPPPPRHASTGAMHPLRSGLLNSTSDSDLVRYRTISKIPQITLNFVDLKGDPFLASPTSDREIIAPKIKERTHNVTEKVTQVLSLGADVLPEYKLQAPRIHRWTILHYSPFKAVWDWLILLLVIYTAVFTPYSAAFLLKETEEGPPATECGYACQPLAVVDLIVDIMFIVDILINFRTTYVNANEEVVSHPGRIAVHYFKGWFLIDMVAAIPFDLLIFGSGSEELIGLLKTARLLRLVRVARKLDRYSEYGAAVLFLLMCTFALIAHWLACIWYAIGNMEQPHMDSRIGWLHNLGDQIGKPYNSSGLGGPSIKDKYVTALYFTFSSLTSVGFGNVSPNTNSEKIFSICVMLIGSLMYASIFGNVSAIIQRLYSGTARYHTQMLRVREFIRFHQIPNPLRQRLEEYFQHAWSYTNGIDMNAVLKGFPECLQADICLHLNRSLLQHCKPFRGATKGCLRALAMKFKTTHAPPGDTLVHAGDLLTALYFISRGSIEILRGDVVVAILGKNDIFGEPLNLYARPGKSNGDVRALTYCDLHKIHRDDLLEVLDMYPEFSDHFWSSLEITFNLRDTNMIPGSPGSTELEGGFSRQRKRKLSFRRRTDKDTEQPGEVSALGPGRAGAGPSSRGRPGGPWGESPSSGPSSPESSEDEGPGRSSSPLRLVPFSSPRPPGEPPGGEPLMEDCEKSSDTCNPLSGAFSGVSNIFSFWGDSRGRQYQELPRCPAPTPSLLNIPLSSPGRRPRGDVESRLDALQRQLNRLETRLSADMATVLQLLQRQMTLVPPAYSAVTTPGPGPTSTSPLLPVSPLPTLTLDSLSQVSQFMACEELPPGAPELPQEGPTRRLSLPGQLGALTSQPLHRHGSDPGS

SMILES	hERG current change (%, negative = inhibition) at 10uM [%]
COc1ccc(CNC(=O)C(=O)NCC2OCCN2S(=O)(=O)c2cccs2)cc1 (centres unmarked)	-4.34
CCc1nnc(SCc2ccc(OC(C)C)cc2)n1N	9.36
CCCN1C2CCCC1CC(NC(=O)c1ccc(F)cc1)C2 (centres unmarked)	-55.3
CCC(Sc1nc(C)cc(=O)[nH]1)C(=O)Nc1sc2c(c1C#N)CCCC2 (centres unmarked)	-19.1
C[n+]1ccccc1/C=C/c1cc(Br)ccc1O.[I-]	14.7
COc1ccc(C(=O)N/C(=C\c2ccccc2)C(=O)NCc2cccnc2)cc1	-70.8
Cc1ccccc1-n1c(SCC(=O)Nc2ccc3c(c2)OCO3)nnc1-c1ccccn1	-65.3
CC(C)c1[nH]nc2c1C1(CCN(Cc3ccccc3)CC1)C(C#N)=C(N)O2	-25.5
COCCn1c(SCC(=O)N2CCOCC2)nc2ccccc2c1=O	-22.3
CCNc1nc(NCC)nc(SCCOc2ccc(C)cc2)n1	-40.6
O=C(O)C(=O)O.c1ccc(OCCN2CCOCC2)cc1	12
O=C(NC1CCCCC1)C(c1ccc2ncccc2c1)N(Cc1ccc2c(c1)OCO2)C(=O)c1cccs1 (centres unmarked)	-37.1
CCCN(Cc1nnc(-c2ccccc2Cl)o1)C(=O)COc1ccc(Cl)cc1	-60.5
COC(=O)C(=Nc1ccccc1)/C(C(=O)C(=O)N(C)c1ccccc1)=C(\O)c1ccccc1	22.7
Cc1ccc(N2C(=O)N(CC(=O)Nc3cccc(Cl)c3)C(=O)C2C)cc1 (centres unmarked)	-14.9
CC(C)CNC(CC(=O)Nc1cccc([N+](=O)[O-])c1)C(=O)O (centres unmarked)	-1.01
N=c1c(C(=O)NCc2ccco2)cc2c(=O)n3ccccc3nc2n1Cc1ccc(Cl)cc1	-77.1
O=C(/C=C/c1ccccc1Cl)NCCCn1ccnc1	-17
O=C(O)c1ccc(N2C(=O)CSC2c2cccc([N+](=O)[O-])c2)cc1 (centres unmarked)	15.5
COC(=O)c1ccccc1C(=O)N1CCOCCN(C(=O)c2ccccc2C(=O)OC)CCOCC1	0.0748
COc1ccc(-c2oc3ncnc(NCCCO)c3c2-c2ccc(OC)cc2)cc1	4.27

SMILES	hERG current change (%, negative = inhibition) at 10uM [%]
NC(=O)N1N=C2/C(=C/c3ccccc3)CCCC2C1c1ccccc1 (centres unmarked)	-17.1
Cc1sc2nc(CSc3ccccc3)nc(N3CCC(C(N)=O)CC3)c2c1C	-8.46
Cc1ccc(SCc2nc(N)nc(Nc3ccccc3C)n2)cc1C	1.31
CC(=O)NC12CC3CC(C1)CC(C(=O)N1CCN(S(=O)(=O)c4ccccc4[N+](=O)[O-])CC1)(C3)C2	-20.8
COc1ccc(C(=O)C2CCCN(C(=O)c3cc(C(C)C)no3)C2)cc1F (centres unmarked)	-56.9
COc1ccc(N2CCN(C(=O)c3ccc(Br)cc3)CC2)c([N+](=O)[O-])c1	-72.3
O=C(C#Cc1ccccc1)c1ccco1	5.83
O=c1[nH]c(C2CC2)nc2sc3c(c12)CCCC3	15.8
COc1ccc(C2=NN(C(=O)CSc3nc(=O)n4cccc(C)c4n3)C(c3ccc(C)cc3)C2)cc1 (centres unmarked)	4.53
COc1ccc(OC)c(-c2c(=O)n(OCc3ccccc3Br)c3ccccc3[n+]2[O-])c1	11.5
COc1cccc(NC(=O)CCN2C(=O)c3cccc([N+](=O)[O-])c3C2=O)c1	-3.85
COc1ccc(-n2cc(CNC3CCC(O)CC3)c(-c3cccc(F)c3)n2)cc1 (centres unmarked)	-45.3
Cc1sc2ncnc(Oc3ccc(-n4ccnc4)cc3)c2c1C	-68.4
CN1C(=O)C(C)(C)c2cc(S(=O)(=O)N3CCN(c4ccccc4F)CC3)ccc21	-3.03
Cc1cc(NC(=O)CCC(=O)N(Cc2ccco2)C(C(=O)NC2CCCCC2)c2cccs2)no1 (centres unmarked)	-20.9
CCCCn1c(SCC(=O)N2CCC(C)CC2)nc2ccsc2c1=O	-70.7
COc1ccc(-c2[nH]ncc2CN2CCC(OCc3ccccc3)CC2)c(F)c1	-80.7
CCn1ccc(C(=O)NC2=NCCS2)n1	-3.73
CCOc1ccc(S(=O)(=O)N(C)c2ccc(OCC(=O)Nc3nccs3)cc2)cc1	10.1
COc1ccc(/C=C/C(=O)O)cc1S(=O)(=O)NCC1CCCO1 (centres unmarked)	14.1
COc1ccc(N2CCN(CC(O)COC(C)(C)C)CC2)cc1.O=C(O)C(=O)O (centres unmarked)	10.2

SMILES	hERG current change (%, negative = inhibition) at 10uM [%]
Cc1cccc(C)c1NC(=O)C(NC(=O)c1ccccn1)c1ccc([N+](=O)[O-])cc1 (centres unmarked)	7.6
O=C(NC1CCN(Cc2ccccc2)CC1)c1cccc(S(=O)(=O)Nc2ccc(Br)cc2)c1	-59.7
COc1ccc(C2(c3ccc(O)cc3O)CC(c3ccccc3Cl)NC(=S)N2)cc1 (centres unmarked)	-15
CCC(C(=O)N1CCN(c2ccccn2)CC1)n1nc(C)n2c(cc3occc32)c1=O (centres unmarked)	-5.95
CC(C)c1ccc2c(c1)C(N1CCNCC1)Cc1ccc(F)cc1S2.O.O=C(O)/C=C\C(=O)O (centres unmarked)	5.51
NC1=NC[C@@H](Cc2ccc(O)cc2)N1CCCCC1CCCCC1	-18.6
CN(Cc1nc(-c2ccccc2)no1)C(=O)c1ccc2c(c1)OCO2	-20.5
COc1ccc(NC(=O)/C(=C/c2cccs2)NC(=O)c2ccco2)cc1	-21.1
CCN(CC)CCn1c(NC(=O)c2ccc(Cl)cc2)nc2ccccc21	-31.5
OCCOc1ccc(CN2CCCC(N3CCN(c4ccc(F)cc4)CC3)C2)cc1 (centres unmarked)	-69.8
CCOC(=O)c1c(NC(=O)C[n+]2ccc(Cc3ccccc3)cc2)sc(C)c1C.[Cl-]	-43.5
CCOc1ccc(N2C(=O)CC(N3CCN(c4ccc([N+](=O)[O-])cc4)CC3)C2=O)cc1 (centres unmarked)	-28.3
O=C(Nc1cccc(Cl)c1)N(CCN1CCOCC1)Cc1cccc(Cl)c1	-22.1
CC(CNc1ccc([N+](=O)[O-])cc1)NC(=O)c1ccccc1Br (centres unmarked)	-50.6
C[C@H](CCC(=O)NCC(=O)[O-])[C@H]1CC[C@H]2[C@@H]3[C@H](O)C[C@@H]4C[C@H](O)CC[C@]4(C)[C@H]3C[C@H](O)[C@]12C.O.[Na+]	-21.4
CC1CCN(CCn2c(=S)[nH]c3cc4c(cc3c2=O)OCO4)CC1	-27.4
O=C(c1ccc(F)cc1)N1CCN(c2cc(N3CCCCC3)c(F)cc2[N+](=O)[O-])CC1	-24.6
CC1CN(CC(O)COC(c2ccc(Cl)cc2)c2ccc(Cl)cc2)CC(C)O1.Cl (centres unmarked)	-71.9
Cc1ccc2nc(SCC(=O)N3CCN(c4ccccc4)CC3)nc(=O)n2c1	-47.5
CCN(Cc1ccncc1)C(=O)c1cc(COc2ccc(F)cc2Cl)on1	-44
